PubChem BioAssay (NCI)
About 83,000 compounds went through this panel and 20% of them were active in at least one assay; those are over-represented in the sample as a whole.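 Single-concentration screen, 48 h exposure, 96-well plates. Endpoint: percent growth. Below 10 = active.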 Values without a mark were called inactive.

test system: NCI-H322M lung; assay: NCI-60 one-dose screen, 48 h (100 = growth as untreated, 0 = no growth, -100 = all killed); settings: 10 µM unless noted

SMILES	growth
Nc1c(C(=O)Nc2ccccc2)sc2nc3c(cc12)CN(C(=O)OCc1ccccc1)CC3	70%
Cc1cccc(C)c1NC(=O)CN(CC(C)C)CC(O)COc1ccccc1 (configuration not stated)	97.7%
C=C(C)[C@@H]1CCC=C2CC[C@]3(C)[C@H](CC[C@@H]4[C@@]5(C)CCCNC(C)(C)[C@@H]5CC[C@]43C)[C@H]21	33.7%
COC(=O)/C=C/c1cc(OC(C)=O)c2c(c1)C(C(=O)OC)C(c1ccc(OC(C)=O)c(OC(C)=O)c1)O2 (configuration not stated)	55.4%
COc1ccc(-c2[nH]c3ccccc3c2C=C(C#N)C#N)cc1	52.1%
COc1ccc(-c2nnc(N3CCN(C(=O)CN4CCN(c5ccccc5)CC4)CC3)nc2-c2ccc(OC)cc2)cc1	77.3%
O=c1[nH]c2ccccc2cc1-c1nc2ccc(Cl)cc2[nH]1	50.3%
O=C(NC[C@H](O)CN1CCc2ccccc2C1)c1cc(NC2COC2)ncn1	93.6%
COC1=CC2C=C(C3N(c4ccccc4)NC(=O)[C@@H]4CCCN34)C(=O)NC2C=C1 (some centres not stated)	93.5%
C#C[C@@]1(O)[C@@H](CO)O[C@@H](n2cc(-c3ccco3)c3c(N)ncnc32)[C@@H]1O	69.5%
Cc1[nH]c(N=Nc2ccccc2)nc1N=Nc1ccccc1	39%
COc1ccc(Nc2nc(SCC(C)C)nc(-c3ccc(F)cc3)c2C#N)cc1	97%
